For 13 compounds, outcome results are on record in PubChem BioAssay AID720690 (Broad Institute, 2013).

Results with a measured potency or affinity are listed apart. Activity calls are given as the source filed them.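 Rule for the calls: active = every repeat run showing a signal drop whose fitted half-maximal concentration is at most twice the top tested concentration; inconclusive = repeat runs disagree, or flat partial drop, or poor fit; inactive = the rest.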

The nature of the test: general mammalian cell viability loss – activator set, cherry-pick, cytotoxicity control for miR-122 modulator project, dose response (AID 720690). The following applies: HEK293T viability, CellTiter-Glo luminescence, 48 h; series mostly up to 26 µM. Background: Cellular ATP, detected with luciferase, serves as a proxy for viable cell number.
`C[C@@H]1CN([C@H](C)CO)C(=O)c2cc(-c3cncnc3)cnc2O[C@H]1CN(C)Cc1ccc(Oc2ccccc2)cc1`: the compound was called inactive.

With `CNC(=O)C[C@H]1CC[C@H]2[C@@H](COc3ccc(NC(=O)C4CC4)cc3C(=O)N2C)O1`, the compound was classed as inactive.

As to `C[C@@H]1CN([C@@H](C)CO)S(=O)(=O)c2ccc(C#CC3CC3)cc2O[C@@H]1CN(C)C(=O)c1cccc(F)c1`, the compound was called inactive.

For the compound `O=C(N[C@H]1CC[C@H](CCn2cc(C3(O)CCCC3)nn2)O[C@H]1CO)c1ccccc1F`, the outcome was inactive.

Regarding `Cc1nc(C)c(C(=O)Nc2ccc(Oc3ccccc3)cc2)o1`, the outcome was inactive.

In the case of `OC[C@H]1[C@@H](c2ccccc2)[C@@H](CNCC2CCC2)N1CC1CC1`, the compound was called inactive.

For the compound `O=C(COc1cccc2ccccc12)Nc1nc2ccccc2[nH]1`, the outcome was inactive.

Take `Cc1c(CC(=O)NCCCC(=O)O)c(=O)oc2cc3occ(-c4ccccc4)c3cc12`: the compound was classed as inactive.

As for `CN1C(=O)c2cc(NC(=O)c3cccs3)ccc2OC[C@H]2O[C@H](CC(=O)NCC(F)(F)F)CC[C@H]21`, the result was inactive.

Regarding `COCC(=O)NC[C@H]1[C@@H](c2ccc(C3=CCCC3)cc2)[C@@H](CO)N1C(=O)C1CC1`, the result was inactive.

In the case of `CC(C)C(=O)Nc1ccc2c(c1)C(=O)N(C)[C@H]1CC[C@H](CC(=O)NCCc3ccccc3)O[C@H]1CO2`, the compound was called inactive.

`CC(C)NC(=O)N1[C@H](CO)[C@@H](c2ccccc2)[C@@H]1CNC(=O)CN(C)C`: the outcome was inactive.

`COC(=O)C[C@@H]1CC[C@@H]2[C@H](COc3ccc(NC(=O)c4ccc(F)c(F)c4)cc3C(=O)N2C)O1`: the compound was classed as inactive.
